Consider 6 compounds from PubChem BioAssay.

Structures are written as SMILES. “And” between values parts separate entries of the source, which are not always exact repeats. Equal values may be shown once. Results filed as inconclusive are left out. The source made the active and inactive calls.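 Rule for the calls, unless noted: active = normalized viability below 100% at a tested concentration; inactive = the rest.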

Experiment [1] in a line: growth inhibition of DIPG glioma cells, dose response, cell-based, SU-DIPG-XIII, MIPE4.0, CellTiter-Glo, qHTS (AID 1347061; cut-off not given, nearly all actives have AC50 up to about 37 µM;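 note: cells exposed to compound for 48 hours before readout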). The settings on record: SU-DIPG-XIII viability, CellTiter-Glo ATP luminescence.
A short description of experiment [2]: growth inhibition of DIPG glioma cells, dose response, cell-based, JHH-DIPG-1, MIPE4.0, CellTiter-Glo, qHTS (AID 1347062; cut-off not given, nearly all actives have AC50 up to about 27 µM;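 for AC50: cells exposed to compound for two days before readout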). To be noted: JHH-DIPG-1 viability, CellTiter-Glo ATP luminescence.
Experiment [3] in a line: SU-DIPG-VI glioma cell viability, MIPE4.0 library, CellTiter-Glo luminescence, qHTS (AID 1347066; cut-off not given, nearly all actives have AC50 up to about 30 µM;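 note: cells exposed to compound for 48 hours before readout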). The settings on record: CellTiter-Glo ATP luminescence.
Experiment [4] is described as follows: JHH-DIPG-1 glioma cell viability, MIPE5.0 library, CellTiter-Glo luminescence, qHTS (AID 1347067; cut-off not given, nearly all actives have AC50 up to about 26 µM;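 note: cells exposed to compound for 48 hours before readout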). The settings on record: JHH-DIPG-1 glioma viability, CellTiter-Glo ATP luminescence.
A short description of experiment [5]: SU-DIPG-XXV glioma cell viability, MIPE5.0 library, qHTS (AID 1347068; cut-off not given, nearly all actives have IC50 up to about 30 µM).
Experiment [6] can be described thus: sensitizers of A549 cells to miR-34 induction, primary screen, imaging, A549 dox-inducible miR-34, nuclei and caspase counts (AID 1347080;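 active = compounds whose cell count with miR-34 switched on is under 0.7 times the count with it off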). The settings on record: A549 miR-34 inducible, Hoechst nuclei count, 48 h.
Experiment [7] in a line: survival rescue of mitochondrial mutant cells in low glucose, primary screen, MELAS cybrids, Rieske KO mouse fibroblasts, CellTiter-Glo (AID 1508586;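 active = mean z-score across replicates of 1.96 or higher in either the MELAS or the Rieske mutant cell line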;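 note: z relative to plate mean and SD of compound and empty wells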).
A short description of experiment [8]: viability loss in pontine glioma line – cell-based, SU-DIPG-XXV, MIPE5.0, CellTiter-Glo, qHTS, dose response (AID 1347065; cut-off not given, nearly all actives have AC50 up to about 26 µM;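 note: cells exposed to compound for 48 hours before ATP readout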). To be noted: CellTiter-Glo ATP luminescence.
The nature of experiment [9]: modifiers of HSF1 nuclear foci, imaging, Selleck Cancer Library (AID 1347162; in the data active = plate-normalised HSF1 focus index below about 0.46). To be noted: human cells, at 10 µM; SSMD: measured here: HSF1 foci SSMD mean; cell count: measured here: cell number; plate-normalised HSF1 focus index: stronger effect = lower value.
Experiment [10] is described as follows: ovarian cancer cell viability with rucaparib, profiling panel, oncology-focused library, rucaparib conditional (AID 1508598). The settings on record: patient-derived ovarian cancer cells, CellTiter-Glo viability, 144 h, stronger effect = lower value.
Where [11] appears, read: stronger effect = lower value, cell number ratio, induced over uninduced.
[12] abbreviates: measured here: relative caspase fold change +Dox/-Dox.
The mark [13] stands for this setting: measured here: total cells with miR-34 induction, stronger effect = lower value.
Setting [14] is: measured here: total cells without miR-34 induction.
The mark [15] stands for this setting: MELAS cybrid survival, CellTiter-Glo 48 h, stronger effect = higher value.
The mark [16] stands for this setting: Rieske KO mouse fibroblast survival, CellTiter-Glo 72 h.

For the compound `OCc1ccc(-c2nn(Cc3ccccc3)c3ccccc23)o1`, the result in experiment [1], in experiment [2], in experiment [3] and in experiment [5] was inactive. The AC50 in experiment [4] was 23.5 µM (active). The fold change in experiment [6] (setting [11]) is 0.905 (inactive) and 0.927 (inactive) and 0.926 (inactive); in experiment [6] (setting [12]), 1.2 and 0.954 and 0.941. Further, the cell count in experiment [6] (setting [13]) is 5070 and 1870 and 4400; in [6] (setting [14]) it was 5600 and 2020 and 4750.
On to `Cc1cc(C(C)Nc2ccccc2)c2nc(N3CCOCC3)cc(=O)n2c1` (configuration not stated), for which the result in experiment [1], in [2], in [3], in experiment [4] and in experiment [5] was inactive. Further, the fold change is 0.85 (inactive) in experiment [6] (setting [11]) and 1.05 in [6] (setting [12]). In addition, the cell count in experiment [6] (setting [13]) was 5530; in experiment [6] (setting [14]) it was 6510. The z-score is -0.0991 (inactive) in experiment [7] (setting [15]) and 1.51 in [7] (setting [16]).
For the compound `OC[C@H](Cc1ccccc1)Nc1nc(Oc2ccc3c(c2)CCC3)nc2c1ncn2Cc1ccc(-c2ccccc2)cc1`, the compound was called inactive in [1], in [2], in [3] and in experiment [5].
For `COc1ccc(Cc2nccc3cc(OC)c(OC)cc23)cc1OC`, the call in experiment [1], in [2], in experiment [8] and in experiment [3] was inactive.
In the case of `Cn1cc(-c2ccc3nnc(C(F)(F)c4ccc5ncccc5c4)n3n2)cn1`, the outcome in experiment [1], in [2], in experiment [8], in [4] and in experiment [5] was inactive. For the same compound, the fold change in experiment [6] (setting [11]) is 0.861 (inactive); in experiment [6] (setting [12]) it was 0.881. Moreover, the results for the cell count in [6] (setting [13]), in experiment [6] (setting [14]) and in experiment [9] were 6960, 8080 and 6920, respectively. Besides, in experiment [9], the SSMD was determined as 2.73. For the same compound, in [9], the plate-normalised HSF1 focus index was 1.14 (inactive). Further, the z-score was -0.414 (inactive) in [7] (setting [15]) and 0.567 in experiment [7] (setting [16]). Also, the viability in [10] (at 0.000305 µM, OCI-C5x cells, with rucaparib 10 µM, 100% = cells with rucaparib alone) was 113% (inactive); in [10] (at 0.000305 µM, OCI-C5x cells, without rucaparib), 90.8% (active); in [10] (at 0.000305 µM, OCI-P5x cells, with rucaparib 20 µM, 100% = cells with rucaparib alone), 102% (inactive); in experiment [10] (at 0.000305 µM, OCI-P5x cells, without rucaparib), 89.6% (active); in experiment [10] (at 0.00122 µM, OCI-C5x cells, with rucaparib 10 µM, 100% = cells with rucaparib alone), 123% (inactive); in experiment [10] (at 0.00122 µM, OCI-C5x cells, without rucaparib) it was 106% (inactive). The viability is 104% (inactive) in experiment [10] (at 0.00122 µM, OCI-P5x cells, with rucaparib 20 µM, 100% = cells with rucaparib alone); 98.1% (active) in [10] (at 0.00122 µM, OCI-P5x cells, without rucaparib); 118% (inactive) in [10] (at 0.00488 µM, OCI-C5x cells, with rucaparib 10 µM, 100% = cells with rucaparib alone); 109% (inactive) in experiment [10] (at 0.00488 µM, OCI-C5x cells, without rucaparib); 107% (inactive) in experiment [10] (at 0.00488 µM, OCI-P5x cells, with rucaparib 20 µM, 100% = cells with rucaparib alone); 101% (inactive) in experiment [10] (at 0.00488 µM, OCI-P5x cells, without rucaparib). Further, the viability in experiment [10] (at 0.0195 µM, OCI-C5x cells, with rucaparib 10 µM, 100% = cells with rucaparib alone) is 116% (inactive); in experiment [10] (at 0.0195 µM, OCI-C5x cells, without rucaparib), 114% (inactive); in [10] (at 0.0195 µM, OCI-P5x cells, with rucaparib 20 µM, 100% = cells with rucaparib alone), 106% (inactive); in experiment [10] (at 0.0195 µM, OCI-P5x cells, without rucaparib) it was 98.3% (active); in [10] (at 0.0781 µM, OCI-C5x cells, with rucaparib 10 µM, 100% = cells with rucaparib alone), 110% (inactive); in [10] (at 0.0781 µM, OCI-C5x cells, without rucaparib), 110% (inactive). Further, the viability is 104% (inactive) in experiment [10] (at 0.0781 µM, OCI-P5x cells, with rucaparib 20 µM, 100% = cells with rucaparib alone); 102% (inactive) in [10] (at 0.0781 µM, OCI-P5x cells, without rucaparib); 120% (inactive) in experiment [10] (at 0.313 µM, OCI-C5x cells, with rucaparib 10 µM, 100% = cells with rucaparib alone); 112% (inactive) in experiment [10] (at 0.313 µM, OCI-C5x cells, without rucaparib); 105% (inactive) in experiment [10] (at 0.313 µM, OCI-P5x cells, with rucaparib 20 µM, 100% = cells with rucaparib alone); 95.6% (active) in [10] (at 0.313 µM, OCI-P5x cells, without rucaparib). For the same compound, the viability in experiment [10] (at 1.25 µM, OCI-C5x cells, with rucaparib 10 µM, 100% = cells with rucaparib alone) is 133% (inactive); in experiment [10] (at 1.25 µM, OCI-C5x cells, without rucaparib) it was 123% (inactive); in experiment [10] (at 1.25 µM, OCI-P5x cells, with rucaparib 20 µM, 100% = cells with rucaparib alone), 107% (inactive); in experiment [10] (at 1.25 µM, OCI-P5x cells, without rucaparib) it was 104% (inactive); in [10] (at 5 µM, OCI-C5x cells, with rucaparib 10 µM, 100% = cells with rucaparib alone), 130% (inactive); in experiment [10] (at 5 µM, OCI-C5x cells, without rucaparib) it was 137% (inactive). Besides, the viability in [10] (at 5 µM, OCI-P5x cells, with rucaparib 20 µM, 100% = cells with rucaparib alone) is 97% (active); in experiment [10] (at 5 µM, OCI-P5x cells, without rucaparib), 104% (inactive).
For `CN(C)/[N+]([O-])=N/Oc1cc(ON[N+](=O)N2CCN(C(=O)c3cc(Cc4n[nH]c(=O)c5ccccc45)ccc3F)CC2)c([N+](=O)[O-])cc1[N+](=O)[O-]`, the figures for the AC50 in [1] and in experiment [2] were 20.9 µM (active) and 13.2 µM (active), respectively. In addition, the result in experiment [3] was inactive.
